Measured values reported in ChEMBL document CHEMBL1201862, “PubChem BioAssay data set” (2004).
The whole screen tested about 400,000 compounds, of which about 2,100 (0.53%) were called active. Not shown: some 14% with an inconclusive outcome. How the calls were made is not given here. This excerpt belongs to a sample that is enriched for actives.

Biological target: Ataxin-2 (Homo sapiens) (UniProt Q99700)
Experiment: qHTS for Inhibitors of ATXN expression.
Assay type: functional

Chain of Ataxin-2 (Homo sapiens) (Q99700 whole entry): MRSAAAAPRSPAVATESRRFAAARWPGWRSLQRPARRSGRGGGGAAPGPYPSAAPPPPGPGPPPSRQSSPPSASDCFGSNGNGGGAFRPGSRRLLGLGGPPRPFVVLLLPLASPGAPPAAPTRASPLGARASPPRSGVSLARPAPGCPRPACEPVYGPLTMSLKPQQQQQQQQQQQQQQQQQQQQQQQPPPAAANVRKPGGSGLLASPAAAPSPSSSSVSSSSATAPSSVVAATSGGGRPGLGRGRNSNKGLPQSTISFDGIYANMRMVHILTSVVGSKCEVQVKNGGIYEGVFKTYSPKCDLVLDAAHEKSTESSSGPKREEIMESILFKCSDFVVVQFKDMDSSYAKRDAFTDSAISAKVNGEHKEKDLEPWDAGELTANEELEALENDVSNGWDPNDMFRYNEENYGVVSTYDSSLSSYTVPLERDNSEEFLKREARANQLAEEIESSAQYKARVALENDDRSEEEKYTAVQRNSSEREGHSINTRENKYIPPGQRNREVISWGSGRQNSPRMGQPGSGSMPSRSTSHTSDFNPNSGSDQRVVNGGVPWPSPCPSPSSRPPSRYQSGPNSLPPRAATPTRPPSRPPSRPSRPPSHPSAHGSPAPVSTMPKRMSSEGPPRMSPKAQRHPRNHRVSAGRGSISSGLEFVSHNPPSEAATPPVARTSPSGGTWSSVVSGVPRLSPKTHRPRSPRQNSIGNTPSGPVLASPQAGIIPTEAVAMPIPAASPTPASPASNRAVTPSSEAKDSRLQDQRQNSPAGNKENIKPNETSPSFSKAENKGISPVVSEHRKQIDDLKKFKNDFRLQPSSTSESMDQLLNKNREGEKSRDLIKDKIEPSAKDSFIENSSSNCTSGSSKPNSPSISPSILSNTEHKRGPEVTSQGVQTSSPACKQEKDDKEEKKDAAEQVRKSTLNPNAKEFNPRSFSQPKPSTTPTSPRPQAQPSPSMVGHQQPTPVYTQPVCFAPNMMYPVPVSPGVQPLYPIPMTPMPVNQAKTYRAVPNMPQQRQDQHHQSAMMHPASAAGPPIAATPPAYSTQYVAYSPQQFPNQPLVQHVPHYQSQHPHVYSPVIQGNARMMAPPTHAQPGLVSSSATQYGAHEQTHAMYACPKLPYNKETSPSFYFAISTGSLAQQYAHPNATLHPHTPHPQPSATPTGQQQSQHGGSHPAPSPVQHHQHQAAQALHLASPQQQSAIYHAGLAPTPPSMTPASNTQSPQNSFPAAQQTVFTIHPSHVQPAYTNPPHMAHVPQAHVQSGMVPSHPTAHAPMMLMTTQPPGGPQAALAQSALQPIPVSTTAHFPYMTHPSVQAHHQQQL

| Compound | Potency |
| --- | --- |
| Cc1cc(F)ccc1NC(=O)c1sc2nc(-c3cccs3)ccc2c1N | inactive |
| CCC(=O)Nc1c(-c2ccccc2)c(=O)c2ccccc2n1C | inactive |
| CCc1ccccc1NC(=O)c1sc2nc(C)cc(C)c2c1N | inactive |
| CCN(CCCNC(=O)c1cc(Nc2ccc(OC)cc2)nc2ccccc12)c1cccc(C)c1 | inactive |
| Cc1cccc(C(=O)N2CCC(=O)N([C@H](COCc3ccc(Cl)cc3)Cc3ccccc3)CC2)c1 | 39.8 µM (active) |
| CNC(=O)c1ccc(NC(=O)C2CCN(S(=O)(=O)c3cccc(C(F)(F)F)c3)CC2)cc1 | inactive |
| Cc1ccc(S(=O)(=O)N2CCN(C(=O)CN3C(=O)c4ccc([N+](=O)[O-])cc4C3=O)CC2)cc1C | inactive |
| Cc1ccc(S(=O)(=O)N2CCN(C(=O)CCn3cncn3)CC2)cc1C | inactive |
| CCOC(=O)C1C(=O)C=C(c2ccc(NS(C)(=O)=O)cc2)CC1c1ccco1 (stereo unspecified) | inactive |
| CCCCc1c(-c2cccc(Br)c2)ncn1CCc1ccccc1OC | 28.2 µM (active) |
| C[C@@H]1CN([C@@H](C)CO)C(=O)c2cccc(NC(=O)C3CCCCC3)c2O[C@@H]1CN(C)Cc1ccc(Cl)c(Cl)c1 | 35.5 µM (active) |
| CCc1ccccc1S(=O)(=O)Cc1ccc(C(=O)NCCc2ccc(Cl)cc2)o1 | 25.1 µM (active) |
| CCCn1nc(NC(=O)C(C)(C)C)c2cc3cc(OC)ccc3nc21 | inactive |
| Cc1ccc2nc(N3CCC(C(=O)O)CC3)nc(-c3ccccc3)c2c1 | inactive |
| O=C(CCl)c1ccc(Cc2ncc(C(F)(F)F)cc2Cl)s1 | 39.8 µM (active) |
| N=c1n(CCO)c2ccccc2n1CCOc1ccc(Cl)cc1Cl | 25.1 µM (active) |
| CCOC(=O)C1(CCOc2ccccc2)CCN(Cc2ccc(C#CCCO)cc2)CC1 | inactive |
| O=C(O)c1c2c(nc3ccc(Cl)cc13)CCC2 | inactive |
| Cc1nn(C)c(C)c1N1C(=O)c2cccc3c(N)ccc(c23)C1=O | inactive |
| COc1cccc(C(=O)/C=C/c2ccc(OCC#N)c(OC)c2)c1 | 31.6 µM (active) |
| Nc1nnc(SCC(=O)NNC(=O)c2ccc([N+](=O)[O-])cc2)s1 | inactive |
| COc1ccc(CCNC(=O)c2ccc3c(Cl)c4c(nc3c2)CCCC4)cc1OC | 31.6 µM (active) |
| CCOc1cc(/C=C2\CN(C)C/C(=C\c3ccc(O)c(OCC)c3)C2=O)ccc1O | 15.8 µM (active) |
| Cc1ccc(S(=O)(=O)NC(C(=O)Oc2cc3oc(=O)cc(C)c3cc2Cl)C(C)C)cc1 (stereo unspecified) | inactive |

| Compound | Potency |
| --- | --- |
| COc1ccc(CCN2C(=O)COc3ccccc3C2C(=O)Nc2ccc3c(c2)OCCO3)cc1OC (stereo unspecified) | 25.1 µM (active) |
| CC(C)CN=C(S)N1CCN(c2nc3ccccc3s2)CC1 | inactive |
| Cc1ccc(-c2nc(Nc3ccc(N4CCOCC4)cc3)c3ccccc3n2)cc1 | inactive |
| N#Cc1ccc2sn(-c3ccccc3)c(=O)c2c1 | 22.4 µM (active) |
| O=C(O)c1ccc(NC2=C/C(=N/S(=O)(=O)c3ccccc3)c3ccccc3C2=O)cc1 | 39.8 µM (active) |
| CCc1cc2c(CN3CCN(C)CC3)cc(=O)oc2cc1O | inactive |
| COC(=O)c1ccc2oc(=O)c(S(=O)(=O)c3ccc(C)cc3)cc2c1 | inactive |
| CCNc1cc2oc(=O)c(CN3CCOCC3)c(C)c2cc1C | inactive |
| O=C(CC1C(=O)NC2CCCCC2N1C(=O)c1ccc([N+](=O)[O-])cc1)Nc1ccccc1 (stereo unspecified) | inactive |
| CCOC(=O)c1cc2c(=Cc3ccc(N(C)C)cc3)c3ccccc3n2[n+]1C | 13.4 µM (active) |
| CCO/C(O)=C(\C#N)c1cc(C)c2ccccc2n1 | inactive |
| O=C(Nc1nc2n(n1)C(c1ccccc1)C=C(c1ccccc1)N2)c1ccccc1 (stereo unspecified) | inactive |
| O=C(Nc1ccc(Nc2ccncc2)cc1)c1ccc(Nc2ccnc3ccc([N+](=O)[O-])cc23)cc1[N+](=O)[O-] | 39.8 µM (active) |
| Cc1cc(N2CCN(C)CC2)nc2ccc(NC(=O)CCC3CCCC3)cc12 | inactive |
| COc1ccccc1Cc1c(-c2ccc(OC)c(OC)c2)nc2ccc(Cl)cn12 | 39.8 µM (active) |
| CSc1ccc(/C=C/C(=O)OCC(=O)N2CCc3ccccc32)cc1 | inactive |
| CCOC(=O)c1cc2c(=O)n3ccccc3nc2n(Cc2ccco2)/c1=N\C(=O)c1cccc(C)c1 | inactive |
| O=c1c(-c2nc3ccccc3s2)cccn1Cc1ccccc1 | inactive |
| CCOc1cc(C(c2c(C)[nH]n(-c3ccccc3)c2=O)c2c(C)[nH]n(-c3ccccc3)c2=O)ccc1O | 28.2 µM (active) |
| Cc1cc2c(cc1C)C(=O)C(=O)N2 | inactive |
| COc1ccc(OC)c(Nc2nc(NCc3ccco3)c3ccccc3n2)c1 | 39.8 µM (active) |
| CCOC(=O)c1c(NC(=O)c2ccc(S(=O)(=O)N3CCC(C)CC3)cc2)sc2c1CCN(C(C)C)C2 | inactive |
| O=c1oc2cc(O)ccc2cc1-c1nc2ccccc2o1 | inactive |
| O=C(CSc1ccccc1)NCCc1ccc(F)cc1 | inactive |

| Compound | Potency |
| --- | --- |
| COc1ccc(OC)c(C(=O)NC2CCCc3c2cnn3-c2cc(C)cc(C)c2)c1 (stereo unspecified) | inactive |
| COc1ccc(-c2c(C)c3ccc(O)c(CN4CCC(C)CC4)c3oc2=O)cc1OC | inactive |
| Nc1c(Cl)c(Cl)nc(C(=O)OCC(=O)NCc2ccccc2)c1Cl | inactive |
| Cc1noc(C)c1S(=O)(=O)Nc1ccc(C(C)C)cc1 | inactive |
| O=C(NNC(=O)c1ccc(Cl)cc1Cl)c1cnccn1 | inactive |
| CCN1/C(=C/c2ccc3cc(C)ccc3[n+]2CC)Sc2ccccc21 | 14.1 µM (active) |
| CCOC(=O)c1ccc(-c2ccc(/C=N/NC(=O)c3cncc(Br)c3)o2)cc1 | inactive |
| COc1ccccc1N1C(=O)c2cccc3c(Cl)ccc(c23)C1=O | inactive |
| Cc1ccc(-c2nc(C[S+]([O-])CC(=O)NC3CC3)c(C)o2)cc1 (stereo unspecified) | inactive |
| CCC1=Nc2cc(C(=O)N3CCC(C)CC3)ccc2Sc2ccc(C)cc21 | 28.2 µM (active) |
| C=CCN(C(=O)CSc1nc2ccsc2c(=O)n1Cc1ccccn1)c1ccccc1 | inactive |
| CNC(=O)c1cc2c(=O)n3cc(C)ccc3nc2n(C(C)C)c1=N | inactive |
| CCOC(=O)C1CCCN(S(=O)(=O)c2ccc3c4c(cccc24)C(=O)N3CC)C1 (stereo unspecified) | inactive |
| COc1cc(CN2CCCC(CO)(Cc3cccc(Cl)c3)C2)cc(OC)c1O (stereo unspecified) | inactive |
| CC1CN(Cc2cc(=O)oc3cc(O)ccc23)CC(C)O1 (stereo unspecified) | inactive |
| CCC(CC)c1nnc(NC(=O)CSCc2c(C)noc2C)s1 | inactive |
| CCOC(=O)c1cc2c(=O)n3ccccc3nc2n(CCCOC)/c1=N\C(=O)C(C)(C)C | inactive |
| O=S(=O)(Nc1nc2n(n1)C(c1ccc(F)cc1)C=C(c1ccccc1)N2)c1ccc(Cl)cc1 (stereo unspecified) | inactive |
| COC(=O)Cc1c(C)c2ccc3c(c2oc1=O)CN(Cc1ccc(Cl)cc1)CO3 | inactive |
| Cc1cc2c(cc1C)NC(CC(=O)Nc1ccccc1SC(F)(F)F)C(=O)N2 (stereo unspecified) | inactive |
| OC(CNC1CCCC1)COc1ccc(-c2ccccc2)cc1 (stereo unspecified) | inactive |
| Cc1cc(N(CCO)CCO)ccc1C(c1ccc(N(CCO)CCO)cc1C)c1ccccc1Cl | 39.8 µM (active) |
| CCc1ccc(C2=CC(c3cc(Br)ccc3F)n3ncnc3N2)cc1 (stereo unspecified) | inactive |
| Oc1ccc2c(c1)OCC1(O)Cc3cc(O)c(O)cc3C21 (stereo unspecified) | 39.8 µM (active) |

| Compound | Potency |
| --- | --- |
| ClC1(Cl)CC1CSc1nc2ccccc2[nH]1 (stereo unspecified) | inactive |
| CCc1nnc(NS(=O)(=O)c2ccc(N/C=C\C(=O)c3cccc(OC)c3)cc2)s1 | inactive |
| O=C(Nc1ccc2c(c1)OCCO2)c1cccc2nc3ccccc3nc12 | 35.5 µM (active) |
| CCCCc1c(-c2ccccc2OC)ncn1CCc1cccc(Cl)c1 | 31.6 µM (active) |
| Cc1cccc(-n2cc(CNCCc3nc(C)cc(C)n3)c(-c3cccc(F)c3)n2)c1 | 31.6 µM (active) |
| CCOc1ccc(-n2cc(C(=O)c3cc(Cl)ccc3O)cc(C#N)c2=O)cc1 | inactive |
| Cc1ccc(Nc2c(-c3ccsc3)nc3cccc(C)n23)cc1 | 25.1 µM (active) |
| Cc1ccc(OCC(=O)Nc2ccc(Cl)cc2)c(-n2nc3ccccc3n2)c1 | 39.8 µM (active) |
| CC(C)c1ccc(/C=C2\Oc3c(ccc(O)c3CN3CCN(C)CC3)C2=O)cc1 | inactive |
| CC(=O)Nc1ccc(CNc2nc(NCCN(C)C)nc3cc(-c4ccccc4)sc23)cc1 | 31.6 µM (active) |
| CC(=O)Nc1ccc(CN2CCN(C3CCCCC3)C(CCO)C2)cc1 (stereo unspecified) | inactive |
| COc1cccc(N/C=C/C(=O)c2ccc(Cl)cc2)c1 | inactive |
| COc1cc(C(=O)NCC(c2ccco2)N2CCCC2)ccc1OCc1ccc(Cl)cc1Cl (stereo unspecified) | 35.5 µM (active) |
| CCN1CCN(c2cc(C)c3cc(NC(S)=NCCCN4CCc5ccccc5C4)ccc3n2)CC1 | 25.1 µM (active) |
| O=c1[nH][nH]c(=O)c2c(NS(=O)(=O)c3ccccc3)cccc12 | inactive |
| CNC(=O)c1sc(N2N=C3/C(=C\c4ccccc4)CCCC3C2c2ccccc2)nc1C (stereo unspecified) | inactive |
| CC(=O)N/N=C/c1cc(C(C)C)cc(/C=N/NC(C)=O)c1O | inactive |
| N#Cc1sc2nc(-c3cccs3)cc(-c3ccc(Cl)cc3)c2c1N | inactive |
| COC(=O)c1cccc(C(=O)NCc2nc(-c3cccc(NC(=O)c4ccoc4C)c3)oc2C)c1 | 31.6 µM (active) |
| O=C(NCc1nnc2c3ccccc3c(-c3ccccc3)nn12)c1ccc(Cl)cc1 | inactive |
| N#C/C(=C\c1c(Oc2ccc(Cl)cc2)nc2ccccn2c1=O)C(=O)NC1CCS(=O)(=O)C1 (stereo unspecified) | inactive |
| COc1ccc(/N=C/C2=C(O)c3c(sc(C)c3C)N(C)S2(=O)=O)cc1 | inactive |
| COc1ccc(C(=O)c2sc3nc(C)cc(-c4cccs4)c3c2N)cc1OC | inactive |
| Cc1ccc2nc3c(cc(C(=O)NC4CCCC4)c(=N)n3C3CCCCC3)c(=O)n2c1 | inactive |
